High-throughput results: PubChem BioAssay, National Center for Advancing Translational Sciences (NCATS)
In the library only some 8.3% were active in any assay of this set; here they are far more common.
RORg inh: inhibitors of mouse ROR gamma transcriptional activity | P51450 | 5.4% of 310,000 active | Drosophila S2 Gal4-RORgamma UAS-luciferase reporter, 20 h | Potency, µM (doses to about 53.6 µM), inactives show at the highest dose activity change, negative = inhibition, actives largely listed as inhibitors | AID 2551; further: potency means the concentration at half of the fitted maximal effect; on the % scale 0 is the no-effect control and ±100 the full control effect; nearly all actives have a fitted effect of over 60% in size
Target sequence (P51450 whole entry, looked up, the tested form may be a part): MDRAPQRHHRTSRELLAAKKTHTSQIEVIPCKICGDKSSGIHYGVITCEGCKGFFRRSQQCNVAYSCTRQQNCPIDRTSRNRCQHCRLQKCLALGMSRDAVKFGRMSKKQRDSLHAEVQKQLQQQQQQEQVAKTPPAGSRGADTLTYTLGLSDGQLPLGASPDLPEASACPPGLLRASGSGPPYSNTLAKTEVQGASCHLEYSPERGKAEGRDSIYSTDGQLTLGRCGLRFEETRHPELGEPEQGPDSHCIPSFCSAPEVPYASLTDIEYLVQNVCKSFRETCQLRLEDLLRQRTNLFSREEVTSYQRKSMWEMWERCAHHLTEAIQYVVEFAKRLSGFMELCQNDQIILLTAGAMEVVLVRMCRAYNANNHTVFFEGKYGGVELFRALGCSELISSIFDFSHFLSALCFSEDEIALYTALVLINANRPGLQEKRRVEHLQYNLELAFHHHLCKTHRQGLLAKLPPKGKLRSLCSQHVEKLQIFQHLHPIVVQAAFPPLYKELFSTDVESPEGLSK
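Drosophila Schneider cells stably carrying a metallothionein-driven Gal4 DBD–ROR gamma fusion and a UAS-Photinus luciferase reporter were exposed to compound for 1 hr, then induced with copper sulfate (700 uM final) for 20 hr at ambient temperature before luminescence reading.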
MCF10A rerep: inducers of DNA re-replication in MCF 10A breast cells; MCF 10A DNA re-replication, Hoechst nuclear intensity, 48 h; Potency, µM (highest dose often 46.1 µM), without a hit: top-dose activity, positive = re-replication, most hits filed as activators; 2.9% of 350,000 active; further: potency means the concentration at half of the fitted maximal effect; % of control where 0% means no effect; nearly all actives have a fitted effect of over 50% in size
SW480 rerep: induces DNA re-replication in SW480 colon adenocarcinoma cells | SW480 DNA re-replication, Hoechst DNA content imaging, 48 h | Potency, µM (series often up to 46.1 µM), for the others: top-dose re-replication activation, hits mostly activators | 1.8% of 340,000 active; further: potency means the concentration at half of the fitted maximal effect; % of control where 0% means no effect; nearly all actives have a fitted effect of over 55% in size
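Hoechst fluorescence of nuclei (405 nm excitation, 500-530 nm emission) measured by plate-scanning imager after 48 hr compound exposure at 37 C; re-replication scored as increased number of nuclei with elevated intensity.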
VP16 counter: inhibits Gal4-VP16 luciferase reporter, ROR gamma counter-screen | AID 2546 | Drosophila S2 Gal4-VP16 UAS-luciferase, luminescence, 20 h | Potency, µM (titrated, usually from 53.6 µM), for the others: at the highest dose activity, negative = inhibition, hits mostly inhibitors | 3.5% of 310,000 active;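 further: Gal4-VP16 expression switched on by copper sulfate through the metallothionein promoter; potency means the concentration at half of the fitted maximal effect; on the % scale 0 is the no-effect control and ±100 the full control effect; nearly all actives have a fitted effect of over 50% in size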
BCR signal inh: chronic active BCR signaling inhibition; ABC-DLBCL IkBa-CBG/CBR reporter, luminescence ratio, 4 h; Potency, µM (series often up to 46.1 µM), for the others: at the highest dose activity change, negative = inhibition, hits mostly inhibitors; 0.05% of 340,000 active; AID 493014; active means well fitted inhibition curve with a large enough effect in the signal ratio, with a control signal flat, not every such curve was filed as active; inconclusive means small, poorly fitted or top-dose-only effect, or effect the other way, or a change in a side signal; the % refers to the signal ratio;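 further: potency means the concentration at half of the fitted maximal effect; plate controls were basal doxycycline-induced cells for no effect and cells given 10 µM MG132 for full effect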
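TMD8 ABC-DLBCL cells carrying doxycycline-inducible green luciferase fused to IkappaBalpha plus unfused red luciferase were exposed to compounds (up to 46 uM) for 4 hrs at 37C. Activity came from the overlap-corrected green/red luminescence ratio.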
Giardia killer: kills Giardia lamblia; Giardia lamblia trophozoite viability; 0.15% of 340,000 active; activity change, % at 7.66 µM, hits read low; in the data active means activity change below about -80%; inconclusive means between about -30% and that limit;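 further: parasites exposed to compound for two days anaerobically before the ATP read; on the % scale 0 is the no-effect control and ±100 the full control effect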
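Killing of trophozoites was scored by loss of ATP luminescence after a 48 hrs anaerobic exposure to compounds at 37 deg C, using 100 cells per well.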
* marks the source's active call; other numbers are inactive results; ? = inconclusive; . = no result given; [ ] = dose if it differs, or a comment. Unless noted, the call rests on the fitted dose curve; in most records, active means well fitted curve in the direction sought with a large enough effect; inconclusive means small, poorly fitted or top-dose-only effect, or another doubt; inactive means no such curve, though single readings can be large; an effect the other way counts as inactive or inconclusive.

SMILES	RORg inh	MCF10A rerep	SW480 rerep	VP16 counter	BCR signal inh	Giardia killer
COc1ccccc1-c1nc(-c2cccc(C)c2)no1	?	17.6%	0.2%	22.4µM*	?	1.2
O=C1[C@H]2CCC=C[C@H]2[C@H](c2ccccc2Br)N1Cc1ccccc1	18.3%	?	2.9%	-2.5%	-2.4%	12.4
CC(NC(=S)Nc1ccccc1OC(F)F)C(C)(C)C (configuration not stated)	?	-2.9%	-8.8%	?	2.3%	9.7
Cc1ccc2c(n1)sc1c(-c3ccccc3)c(C#N)c(N)nc12	-6.2%	5.01µM*	7.31µM*	-12.3%	?	-0.6
COc1ccccc1C(=O)NNC(=O)c1nn(Cc2ccccc2)c(=O)c2ccccc12	6.31µM*	9.1%	?	?	?	28.2
O=C(NNC(=O)c1cnccn1)c1ccc(Cl)c(Cl)c1	6.31µM*	-4.7%	7.5%	10µM*	?	2.5
CCCCC(=O)Nc1ccc(N2CCN(c3ccc(F)cc3)CC2)cc1	20.3%	-3.7%	-5.5%	2.1%	-1.0%	-25.8
NC1=NN=C(N2N=C(c3ccc(Br)cc3)CC2(O)C(F)(F)F)n2ncnc2C1 (configuration not stated)	?	-8.9%	-1.5%	17.8µM*	4.0%	-19.3
Cc1csc(NC(=O)c2cccs2)n1	18.0%	-0.5%	-10.9%	-7.8%	?	-1.6
CC(C)(C)C(=O)NC(c1ccc(Cl)cc1)[C@]1(C)C[C@H]1C1CCCCC1 (some centres not stated)	1.9%	.	.	-10.8%	.	.
CCOc1ccc(C(=O)NC(=S)Nc2ccc(NC(=O)CC)cc2)cc1[N+](=O)[O-]	-31.6%	-0.6%	-117.5%	-6.7%	-1.5%	-18.8
Cc1cc(C)n(CC(=O)n2nc(C)cc2C)n1	0.316µM*	-0.1%	-4.7%[9.22 µM]	5.0%	?	-12.0
CCN(CC)C1Oc2cc3c(cc2C(c2cccc(OC)c2O)C1C)OCO3 (configuration not stated)	.	?	?	.	.	-22.3
COc1ccc(-n2cc(-c3ccc(Br)cc3)[nH]c2=S)cc1	1.78µM*	4.1%	-0.2%	-14.1%	1.9%	-6.6
CC1CCc2nc(NC(=O)C3COc4ccccc4O3)sc2C1 (configuration not stated)	?	2.9%	-7.0%	10µM*	?	-6.2
COc1ccccc1N(CC(=O)NCCSCc1cccc(C)c1)S(=O)(=O)c1ccccc1	33.0%	18.4µM*	15.7%	-18.8%	?	-8.6
O=C1OC(c2ccccc2)=NC12CC2c1ccc(Cl)cc1 (configuration not stated)	10µM*	?	?	5.01µM*	?	-1.9
CCC1=NN(C(=O)C(=O)Nc2ccccc2OC)C(O)(C(F)(F)F)C1 (configuration not stated)	12.6µM*	?	-2.1%	?	?	-1.4
O=C1c2ccccc2NC(c2ccccc2F)N1NS(=O)(=O)c1ccccc1 (configuration not stated)	10.1%	-1.4%	-0.6%	0.5%	0.9%	7.5
NS(=O)(=O)c1ccc(NN=C2CCN(Cc3ccccc3)CC2)c([N+](=O)[O-])c1	?	-7.0%	-2.9%	?	?	-6.3
CC(C)C(NC(=O)CSc1ccc(Cl)cc1)C(C)C	?	25.9µM*	-0.6%	-2.2%	22.7%	-0.4
O=C(/C=C/c1ccccc1)N1CCN(c2c(Cl)cccc2[N+](=O)[O-])CC1	?	25.9µM*	25.8%	-5.5%	-1.8%	-3.1
COc1cccc2sc(N3CCN(c4nc5ccccc5s4)CC3)nc12	-17.3%	?	9.1%	-10.1%	?	7.2
Cc1ccc(-n2c(C)cc(/C=N/NC(=O)CC3(C)OCCO3)c2C)cc1	-22.4%	-11.8%	-2.7%[9.22 µM]	?	?	14.0
COc1ccccc1N1CCN(C(=S)Nc2ccc(F)cc2)CC1	11.2µM*	-0.9%	-4.7%	?	-8.9%	30.8
SMILES	RORg inh	MCF10A rerep	SW480 rerep	VP16 counter	BCR signal inh	Giardia killer
CCc1ccc(OCC(=O)Nc2ccncc2)c(Br)c1	43.8%	?	?	?	?	23.1
NC1=C(Br)C(=O)c2ncccc2C1=O	.	0.517µM*	8.2µM*	.	.	-9.2
COCCN(CCOC)S(=O)(=O)c1ccc(C(=O)Nc2nnc(COC)o2)cc1	?	6.4%	3.6%	-6.8%	6.3%	19.7
CN(C)/C=C/C(=O)c1ccc2noc(-c3ccccc3)c2c1	20.2%	20.6µM*	24.8%	-4.1%	?	0.8
CC(C)CNC(=S)NNC(=O)CC(C)O (configuration not stated)	0.0%	?	-2.9%	0.5%	3.8%	-23.1
O=C(c1ccccc1)N1N=C(c2ccc(F)cc2)CC1(O)C(F)(F)F (configuration not stated)	?	10.2%	-6.3%	?	-10.0%	-17.1
CC1CN(S(=O)(=O)c2ccc(C(=O)NCCCn3ccnc3)cc2)CC(C)O1 (configuration not stated)	19.3%	3.66µM*	5.8µM*	-5.4%[10 µM]	6.5%	1.4
COCCN=c1scc(-c2ccco2)n1/N=C/c1ccc(O)c(O)c1O	?	-5.6%	?	-1.2%	5.9%	5.7
O=C(NC1CCCC1)c1ccc(Cl)s1	14.6%	0.9%	21.5%	-7.7%	0.1%	-5.7
COc1ccc(/C=C2/SC(=S)N(CCCC(=O)Nc3ccccc3C(=O)O)C2=O)cc1	1.41µM*	12.6%	-5.3%	3.55µM*	?	-4.1
O=C(c1ccc(S(=O)(=O)N2CCOCC2)cc1)N1CCN(S(=O)(=O)c2ccc(Cl)s2)CC1	13.7%	?	-3.0%	-1.1%	4.5%	9.6
Cc1ccc(NC(=O)COc2ccc(/C=N/NC(=O)CSCc3ccccc3)cc2)cc1	?	13.5%	-3.6%	-0.6%	?	2.6
Cc1nc2ccccc2n1CCc1ccccc1	11.2µM*	15.1%	-2.7%	-4.1%	15.9%	3.6
CCOc1cc(CNC2CCCC2)c(Cl)cc1OCC(=O)Nc1ccccc1	5.5%	1.5%	2.2%	4.3%	?	20.6
